This assay relates to LOC_OS01G21960-cb002. The assay can be described thus: thermal shift delta Tm vs DMSO control; higher = stronger stabilization (binding). As to conditions: 12.5 µM; protein concentration 2 µM. In short, it runs like this:
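Thermal shift values come from differential scanning fluorimetry on purified rice kinase domains made in E. coli, with melting temperatures obtained from Boltzmann fits. Samples of 19.5 μl held 2 μM kinase, 100 mM potassium phosphate pH 7.5, 150 mM NaCl, 10% glycerol, 5 × SYPRO Orange and compound in DMSO, and were heated from 25°C to 95°C at 0.05°C/s. Each shift is a triplicate mean relative to the DMSO-only protein sample.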
As for `O=C(Nc1cccc(C(F)(F)F)c1)c1cccc2cc(Oc3cc(CO)ncn3)ccc12`, the “thermal shift delta Tm” value stood at 0.94 °C.
The value for `CC1(C)C=Cc2c(ccc3c2OC[C@@H](c2ccc(O)cc2O)C3)O1` [Glabridin] was 1.14 °C; that for `COc1ccccc1-c1cc(Nc2cccc(CS(N)(=O)=O)c2)ncn1` was 1.02 °C; that for `Cc1ccc(C(=O)Nc2ccc(Oc3cc4cnn(C)c4cc3-c3cn[nH]c3)c(F)c2)c(=O)n1-c1ccc(F)cc1` was 0.63 °C.
Next, `CCS(=O)(=O)c1cccc(-c2cc(C(=O)NC3CCN(C)CC3)c(C)c3[nH]c4ncc(C)cc4c23)c1`: 2.97 °C; `CCc1cncnc1N1CCN(Cc2nc3ccc(C(F)(F)F)cc3[nH]2)CC1`: 0.83 °C; `Cc1ccc(NC(=O)c2ccc(CN3CCN(C)CC3)cc2)cc1Nc1nccc(-c2cccnc2)n1` [Imatinib (STI571)]: -0.24 °C.
Next, `CCn1c(=O)c(-c2ccc(Cl)cc2Cl)cc2cnc(Nc3ccc(N4CCNCC4)c(F)c3)nc21`: 0.97 °C; `COc1cc(N2CCN(C)CC2)ccc1Nc1ncc2c(n1)N(C)c1ccccc1C(=O)N2`: 0.53 °C; `CCn1c(-c2nonc2N)nc2cnc(Oc3cccc(NC(=O)c4ccc(OCCN5CCOCC5)cc4)c3)cc21`: 0.9 °C.
As to `O=C1Cc2c([nH]c3ccc(Br)cc23)-c2ccccc2N1` [Kenpaullone], the “thermal shift delta Tm” value stood at 1.74 °C.
As to `COC(=O)Nc1ccc(-c2nc(N3CCOCC3)c3cnn(C4CCN(C(=O)OC)CC4)c3n2)cc1`, the “thermal shift delta Tm” value was determined as 0.37 °C.
The value for `Nc1ncc(-c2ccnc(Nc3ccncc3)n2)c(CC2CC2)n1` was 0.87 °C; that for `C=CC(=O)Nc1ccc2ncnc(Nc3cccc(Br)c3)c2c1` was 0.15 °C; that for `COc1nccc(-c2c(-c3ccc(F)cc3)ncn2C2CCC(O)CC2)n1` (configuration not stated) was 0.69 °C.
Next, `CC(C)Nc1cc(-c2c[nH]c(C(=O)N[C@H](CO)c3cccc(Cl)c3)c2)c(Cl)cn1`: 1.37 °C; `CN1CCN(Cc2ccc(NC(=O)Nc3ccc(Oc4ccnc(N)n4)cc3)cc2C(F)(F)F)CC1`: 0.98 °C; `O=C(NCCO)c1cccc(-c2cc(Nc3ccc(OC(F)(F)F)cc3)ncn2)c1`: 0.44 °C.
Next, `CC(C)(O)CNc1ncc(-c2ccnc(Nc3ccnc(Cl)c3)n2)c(CC2CC2)n1`: 0.91 °C.
Regarding `O=C1NC(=O)C(c2ccccc2[N+](=O)[O-])=C1Nc1ccc(O)c(Cl)c1`, the “thermal shift delta Tm” value is 1.43 °C.
Next, `CCOc1cc(N2CCC(O)CC2)ccc1Nc1ncc2c(n1)N(C)c1ccccc1C(=O)N2C`: 0.41 °C; `COc1ccc(-c2ccc3ncc4c(c3c2)n(-c2ccc(N3CCNCC3)c(C(F)(F)F)c2)c(=O)n4C)cn1`: 2.58 °C.

These data come from the supplement of paper PMC9694430.
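Note: purified Escherichia coli-expressed rice kinase domain construct.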
